# EphB4 antag = EphB4-ephrin-B2 interaction antagonism | hit rate 0.15% among 97,000 | inhibition, % at 7 µM | EphB4 LBD / TNYL-RAW-Alexa532 peptide, fluorescence polarization;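 active means inhibition above the screen-wide mean inhibition plus 3 SD, cut at about 15% in these data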;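 further: 0% = DMSO wells and 100% = excess unlabeled TNYL-RAW peptide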
# FAK inh = inhibitors of human focal adhesion kinase | Q05397 | biochemical FAK kinase activity assay | inhibition, %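 (tested at 7 µM)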 | hit rate 0.84% among 97,000 | AID 727; in the data active means inhibition above about 19%;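 further: 0% = DMSO and 100% = reference compound high control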
# Smad3 inh = blocks human Smad3 binding to FoxH1 peptide; P84022; TR-FRET Smad3/Dy647-FoxH1 peptide binding, europium anti-His; inhibition, % at 25 µM; hit rate 0.29% among 88,000; AID 630;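 active means compounds that reduce the energy-transfer binding signal between the protein and its labelled peptide by more than half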;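 further: 0% = Smad3 plus labelled peptide maximal FRET and 100% = peptide-only background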
# PLK1 kinase inh = inhibitors of human PLK1 kinase; P53350; recombinant PLK1 kinase, TR-FRET peptide phosphorylation; inhibition, % at 10 µM; hit rate 0.53% among 97,000; AID 619;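 active means inhibition of 50% or more in the single-concentration screen; inactive means inhibition below 50%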;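 further: 0% = DMSO max control and 100% = H-89 dihydrochloride min control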
# PLK1 PBD inh = inhibitors of human Plk1 polo box domain binding; AID 693; P53350; Plk1 PBD phosphopeptide binding, fluorescence polarization; hit rate 0.13% among 97,000; inhibition, %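 (tested at about 20 µM)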; in the data active means inhibition above about 34%, passing the limit was not always enough
# An asterisk follows results filed as active; / = no result given; [ ] = another dose, or the depositor's remark. This is a sample that favours compounds with a hit; in the whole collection about 1.6% have one here.
SMILES,EphB4 antag,FAK inh,Smad3 inh,PLK1 kinase inh,PLK1 PBD inh
Brc1ccc(CSc2ncnc3nc[nH]c23)cc1,/,/,8,/,/
O=C(Nc1ccc2c(c1)OCO2)C1CC(c2ccc(F)cc2)=NO1 (stereo not drawn),20*,-2,1,-8,-10
NC(=O)c1nsc(C(=O)N(CC(=O)NCc2ccco2)c2ccccc2F)c1N,3,24*,-2,-4,13
Cc1ccc(-c2nnc(CSc3nnc(COc4cccc5ccccc45)n3-c3ccccc3)o2)cc1,-4,3,/,-13,47*
Cc1c(C)c2cc(Cl)c(O)c(CN(C)C)c2oc1=O,8,1,1,-17,-21
Cc1cccc(NC(=O)c2ccc(S(=O)(=O)N(C)C)cc2)n1,18*,-1,/,-7,-21
O=c1c2ccccc2nc2sc3ccccc3n12,3,20*,/,-1,10
NC[C@@H](O)CSCc1ccc(Cl)cc1,/,/,1,/,/
O=C(O)/C=C/C(=O)Nc1ccc2c(c1)C(=O)c1cc(F)ccc1-2,/,/,14,/,/
Cc1ccc([C@@]2(C)CC/C(=N\N=C3/CC[C@](C)(c4ccc(C)c(C)c4)c4cc(C)c(C)cc43)c3cc(C)c(C)cc32)cc1C,/,/,9,/,/
CC(c1ccccc1)N1C(=O)CC(Sc2ncccc2C(=O)O)C1=O (stereo not drawn),5,-1,16,-18,-7
N[C@@H](CSc1nc2ccccn2c1[N+](=O)[O-])C(=O)O,/,/,-6,/,/
Cc1ccc(NC(=O)C2CCCN2S(=O)(=O)c2ccc3c(c2)CCC(=O)N3)cc1Cl (stereo not drawn),-2,1,3,67*,-22
Cc1ccc(CCN2CC(C(=O)NCCN3CCCCCC3)CC2=O)cc1 (stereo not drawn),4,11,-5,-16,11
CCOC(=O)c1cc(C#N)c(SCc2ccc(C#N)cc2)nc1C,-4,-2,64*[fluorescence artefact?],-8,-19
Cc1ccc(C)c(N(CC(=O)N/N=C/c2ccc(-c3ccc([N+](=O)[O-])cc3)o2)S(=O)(=O)c2ccccc2)c1,-7,3,/,-3,-14
O=C(O)c1ccc(N2CCCCC2)cc1,/,/,3,/,/
COc1ccc(NC(=O)NCCN2C(=O)C3C4C=CC(C4)C3C2=O)cc1 (stereo not drawn),-4,1,-5,-5,15
COc1ccc(C(=O)N/N=C2/SCC(=O)N2Cc2ccc3c(c2)OCO3)cc1OC,16*,4,/,-3,-6
Cc1oc(-c2ccccc2)nc1CS(=O)CC(=O)N1CCc2ccccc2C1 (stereo not drawn),-2,-6,-5,66*,33
C=C(C)COc1ccc2c(c1)CC[C@@H]1[C@H]3C/C(=N/O)C(=O)[C@]3(C)CC[C@@H]21,/,/,14,/,/
CCCCSc1nc(N)c(C#N)c(-c2cccs2)c1C#N,0,8,10,-9,-24
Nc1ccn([C@H]2O[C@H](CO)[C@@H]3[O][Sn]([c]4ccccc4)([c]4ccccc4)[O][C@@H]32)c(=O)n1,/,/,7,/,/
CCc1c(O)c2c(c(O)c1C(C)=O)C(=O)c1c(cc(O)c(C(=O)O)c1C(=O)O)C2=O,/,/,9,/,/
COc1ccc(NC(=O)Nc2nccs2)cc1,-6,1,6,4,5
SMILES,EphB4 antag,FAK inh,Smad3 inh,PLK1 kinase inh,PLK1 PBD inh
CCN(CC)CCCn1c(C)cc2c(c1=O)C(c1cccc(Cl)c1)C(C#N)=C(N)O2 (stereo not drawn),-7,-3,3,-5,47*
CN(C)c1ccc(C2N3CC4(C)CN2CC(C)(C3)C4O)cc1 (stereo not drawn),-12,3,4,62*,-19
c1cc(CSSCc2ccncc2)ccn1,/,/,39,/,/
Cc1ccc(C(=O)NCCn2cc(SCC(=O)Nc3nnc(C)s3)c3ccccc32)cc1,5,3,-13,62*,7
Cc1cc(O)c(-c2cc(O)c(C)cc2O)cc1O,/,/,83*,/,/
Cc1oc(-c2ccc(Cl)cc2)nc1CN1CCC(C(=O)N2CCc3ccccc3C2)CC1,3,5,-1,7,-17
CCc1ncc(CO)n1Cc1cccc2ccccc12,/,/,-8,/,/
CN(C)CCC(=O)[C@]1(O)CC[C@@H]2[C@H]3CC=C4C[C@@H](O)CC[C@]4(C)[C@@H]3CC[C@]21C,/,/,7,/,/
CC(C)CCn1c(SCCN2CCOCC2)nc2c1c(=O)[nH]c(=O)n2C,18*,6,7,-6,7
CCCCCCOC(=O)C(C#N)c1nc2ccccc2nc1N1CCCCC1 (stereo not drawn),1,-1,7,-16,7
CCN(CC)c1ccc(C2NCC(c3ccc([N+](=O)[O-])cc3)O2)cc1 (stereo not drawn),-3,0,13,-10,-14
Cc1csc(C(=O)O)c1-n1cccc1,-6,-2,/,55*,29
Cc1ccc(C2SCC(=O)N2Cc2cn3ccsc3n2)o1 (stereo not drawn),9,-6,64*[fluorescence artefact?],-7,-19
Cc1cc(C)c2c(=O)[nH]c(SCC(=O)Nc3ccccc3)nc2n1,0,-2,-2,52*,5
Cc1sc2nc(SCc3nc(-c4ccccc4)no3)n(-c3ccccc3)c(=O)c2c1C,4,-1,/,-9,15
O=C1c2cccc(O)c2C(=O)c2c(O[C@@H]3O[C@H](CO)[C@@H](O)[C@H](O)[C@H]3O)cccc21,/,/,70*,/,/
C/C(=N\NC(=O)c1ccncc1)c1ccccc1Cl,/,/,-7,/,/
O=C(O)c1ccccc1SC1CC(=O)N(C2CCCCC2)C1=O (stereo not drawn),-6,0,0,69*,-5
CCn1c(SC(C)C)nnc1-c1c[nH]c2ccccc12,-6,-4,-9,65*,-9
COCc1nnc(NC(=O)CC(c2ccccc2)c2ccccc2)s1,17*,-11,-21,-6,-18
O=C(O)[C@H]1CCCC[C@@H]1c1c2ccc(=O)c(O)c-2oc2c(O)c(O)ccc12,/,/,101*,/,/
O=C(Nc1ccccc1Cl)c1ccc(S(=O)(=O)N2CCOCC2)cc1,4,-2,-4,68*,-7
CCn1c(CSc2nnc3ccccn23)nc2cc(C(=O)O)ccc21,27*[fluorescence artefact?],7,-4,11,-15
Cc1ccc(CCN2CC(C(=O)NCCCN3CCCCCC3)CC2=O)cc1 (stereo not drawn),4,16,66*,17,12
O=C(NCc1ccccc1)C1COc2ccccc2O1 (stereo not drawn),5,0,16,-5,19
COc1ccc(Cl)cc1S(=O)(=O)N1CCN=C1C,-7,0,-15,64*,5
O=C(O)c1cc2c(cc1S(=O)(=O)O)[C@@H]1[C@@H]([C@H]3[C@H]2[C@]2(Cl)C(Cl)=C(Cl)[C@@]3(Cl)C2(Cl)Cl)[C@]2(Cl)C(Cl)=C(Cl)[C@@]1(Cl)C2(Cl)Cl,/,/,32,/,/
CCOC(=O)Cn1c(CN(C)Cc2ccccc2)nc2c1c(=O)n(C)c(=O)n2C,2,53*,/,-12,-2
CN(C)c1ncc(C2=C(Cl)C(=O)C(N3CCCC3)=C(Cl)C2=O)s1,1,39*,26,29,12

# Source: PubChem (several laboratories)
